From PubChem BioAssay (Tox21)
Several values for one entry are separate records, joined by “and”; a condition that tells them apart may be missing. Equal entries are not always repeated. Results filed as inconclusive are left out. A call without a number means that no potency is given here. A structure can be active in one record and inactive in another. Activity calls are given as the source filed them. Unless noted, the call rests on the fitted dose curve.

Key:
[1] = qHTS assay to identify small molecule agonists of the vitamin D receptor (VDR) signaling pathway - cell viability counter screen (AID 743224; active means well fitted curve in the direction sought with a large enough effect in the repeat runs; an effect the other way counts as inactive or inconclusive; further: nearly all actives have a fitted effect of over 50% in size; further: potency means the concentration at half of the fitted maximal effect)
Procedure, shortened: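 VDR-bla cell line, quantitative HTS format; 16 h compound incubation (37C, 5% CO2); ATP-based CellTiter-Glo luminescence measured in the reporter assay wells.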

[2] = qHTS assay to identify small molecule antagonists of the vitamin D receptor (VDR) signaling pathway - cell viability counter screen (AID 743225; active means well fitted curve in the direction sought with a large enough effect in the repeat runs; an effect the other way counts as inactive or inconclusive; further: nearly all actives have a fitted effect of over 50% in size)
Procedure, shortened: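 Viability counter screen run in the same wells as the beta-lactamase reporter assay: HEK 293T VDR-UAS-bla cells, 16 h compound exposure at 37C with 3 nM (final) 1-alpha,25-dihydroxyvitamin D3. CellTiter-Glo luminescence, 30 min, room temperature.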

[3] = qHTS assay to identify small molecule agonists of the NFkB signaling pathway (AID 1159509; active means well fitted curve in the direction sought with a large enough effect in the signal ratio in the repeat runs, not every such curve was filed as active; the % refers to the signal ratio; further: series mostly up to about 61 µM)
Procedure, shortened: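 NFkB-bla ME-180 cells with a beta-lactamase reporter under an NF-kB response element were plated overnight, treated with compounds in DMSO for 5 hr at 37 C, then loaded with FRET substrate for 1.5 hr at room temperature.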

[4] = qHTS assay to identify small molecule agonists of the NFkB signaling pathway - cell viability counter screen (AID 1159515); further: series mostly up to about 61 µM; nearly all actives have a fitted effect of over 55% in size
Procedure, shortened: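 Viability in NFkB-bla ME-180 cells was measured by CellTiter-Glo luminescence, 30 min room temperature, in wells already treated 5 hr with compounds and read for reporter FRET.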

[5] = qHTS assay to identify small molecule agonists of the endoplasmic reticulum stress response signaling pathway (AID 1159516; active means well fitted activation curve with a large enough effect in the signal ratio in the repeat runs, not every such curve was filed as active; the % refers to the signal ratio)
Procedure, shortened: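 ER stress element reporter (bla) in HeLa. 1,500 cells/well, overnight attachment; 5 hr compound; 2 hr RT substrate; dual-emission fluorescence.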

[6] = qHTS assay to identify small molecule antagonists of the retinoid-related orphan receptor gamma (ROR-gamma) signaling pathway - cell viability counter screen (AID 1159520; active means well fitted curve in the direction sought with a large enough effect in the repeat runs; an effect the other way counts as inactive or inconclusive; further: nearly all actives have a fitted effect of over 50% in size; further: potency means the concentration at half of the fitted maximal effect)
Procedure, shortened: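 Tet-on ROR gamma CHO cells were given compounds for 2 hr, then doxycycline hyclate at 1 uM final, and incubated 16 hr at 37 C. Viability was measured as ATP content by CellTiter-Glo luminescence.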

[7] = qHTS assay to identify small molecule agonists of the AP-1 signaling pathway - cell viability counter screen (AID 1159525); further: nearly all actives have a fitted effect of over 55% in size
Procedure, shortened: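 AP-1-bla ME-180 cells in Opti-MEM with 0.5% dialyzed FBS, compound exposure 5 h at 37 C in 15-point titration. Viability read in the same wells as ATP content by CellTiter-Glo luminescence, normalised to tetra-n-octylammonium bromide and DMSO controls.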

[8] = qHTS assay to identify small molecule agonists of the AP-1 signaling pathway (AID 1159526)
[9] = qHTS assay to identify small molecule agonists of the endoplasmic reticulum stress response signaling pathway - cell viability counter screen (AID 1159517);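 further: HeLa cells carrying an ER stress response element beta-lactamase reporter; series mostly up to about 61 µM; nearly all actives have a fitted effect of over 50% in size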
Procedure, shortened: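 Counter-screen wells were identical to the reporter wells. Cells were plated at 1,500 per well and dosed for 5 hr, then read for luminescence 30 min after CellTiter-Glo addition.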

[10] = molecular target: Nuclear receptor ROR-gamma (Homo sapiens) (UniProt P51449); assay: qHTS assay to identify small molecule antagonists of the retinoid-related orphan receptor gamma (ROR-gamma) signaling pathway (AID 1159521; active means well fitted curve in the direction sought with a large enough effect in the repeat runs; an effect the other way counts as inactive or inconclusive; further: nearly all actives have a fitted effect of over 50% in size; further: potency means the concentration at half of the fitted maximal effect)
Procedure, shortened: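 Luminescence readout (ONE-Glo, 30 min RT) after 16 h doxycycline induction; loss of signal scored as antagonism. CHO cells with TET-inducible RORγ and RORE-LUC reporter; compounds added 2 h before 1 uM final doxycycline.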

O=C(O)COc1ccc(Cl)cc1
Potency [1]: inactive | Potency [2]: inactive | outcome [3]: inactive | Potency [4]: inactive | outcome [5]: inactive | Potency [6]: inactive | Potency [7]: inactive | outcome [8]: inactive

COC(C)(C)CCC[C@H](C)C/C=C/C(C)=C/C(=O)OC(C)C
outcome [3]: inactive | Potency [4]: inactive | outcome [5]: inactive | Potency [6]: inactive | Potency [7]: inactive | outcome [8]: inactive

CC/C(=N\OC/C=C/Cl)C1=C(O)CC(C2CCOCC2)CC1=O (configuration not stated)
Potency [1]: inactive | Potency [2]: inactive | outcome [3]: inactive | Potency [4]: inactive | outcome [5]: inactive | Potency [6]: inactive | outcome [8]: inactive

CN(N=O)c1ccc([N+](=O)[O-])cc1
Potency [1]: inactive | outcome [3]: inactive | Potency [4]: inactive | outcome [5]: inactive | Potency [6]: inactive | outcome [8]: inactive

Clc1cc(Cl)c(Cl)c(Cl)c1
Potency [1]: inactive | Potency [2]: inactive | outcome [3]: inactive | Potency [4]: inactive | outcome [5]: inactive | Potency [6]: inactive | Potency [7]: inactive | outcome [8]: inactive

CCOC(=O)[C@]1(c2ccccc2)Oc2ccccc2[C@@H]1N
outcome [3]: inactive | Potency [4]: inactive | Potency [9]: inactive | Potency [6]: inactive | Potency [10]: inactive

CC(=O)CCC(C)=O
Potency [1]: inactive | Potency [2]: inactive | outcome [3]: inactive | Potency [4]: inactive | outcome [5]: inactive | Potency [6]: inactive | Potency [10]: inactive | outcome [8]: inactive

CCCCCC[N+](=O)[O-]
Potency [1]: inactive | Potency [2]: inactive | outcome [3]: inactive | Potency [4]: inactive | outcome [5]: inactive | Potency [6]: inactive | Potency [7]: inactive | outcome [8]: inactive

[O-][Cl+]O
Potency [1]: inactive | Potency [2]: inactive | outcome [3]: inactive | Potency [4]: inactive | Potency [9]: inactive | Potency [6]: inactive | Potency [10]: inactive | Potency [7]: inactive | outcome [8]: inactive

COCCOCCO
Potency [2]: inactive | outcome [3]: inactive | Potency [4]: inactive | outcome [5]: inactive | Potency [6]: inactive | Potency [10]: inactive

CC(O)(CS(=O)(=O)c1ccc(F)cc1)C(=O)Nc1ccc(C#N)c(C(F)(F)F)c1 (configuration not stated)
Potency [1]: inactive | outcome [3]: inactive | Potency [4]: inactive | Potency [9]: inactive | Potency [6]: inactive | Potency [10]: 25.2 µM (active) | Potency [7]: inactive | outcome [8]: inactive

OC(c1ccc(Cl)cc1)(c1ccc(Cl)cc1)c1cccnc1
outcome [3]: inactive | Potency [4]: inactive | Potency [9]: inactive | Potency [6]: inactive | Potency [10]: 54.5 µM (active) | Potency [7]: inactive

C=COC(C)=O
Potency [1]: inactive | Potency [2]: inactive | outcome [3]: inactive | Potency [4]: inactive | Potency [9]: inactive | Potency [6]: inactive | Potency [10]: inactive | Potency [7]: inactive | outcome [8]: inactive

COP(=S)(OC)Oc1cc(Cl)c(I)cc1Cl
Potency [2]: inactive | outcome [3]: inactive | Potency [4]: inactive | outcome [5]: inactive | Potency [6]: inactive | Potency [7]: inactive

ClCc1ccccc1
Potency [1]: inactive | Potency [2]: inactive | outcome [3]: inactive | Potency [4]: inactive | outcome [5]: inactive | Potency [6]: inactive | Potency [7]: inactive | outcome [8]: inactive

O=NN1CCCCCC1
Potency [1]: inactive | Potency [2]: inactive | outcome [3]: inactive | Potency [4]: inactive | Potency [9]: inactive | Potency [6]: inactive | Potency [10]: inactive | Potency [7]: inactive | outcome [8]: inactive

CCOP(=O)(OCC)Oc1ccc([N+](=O)[O-])cc1
Potency [1]: inactive | Potency [2]: inactive | outcome [3]: inactive | Potency [4]: inactive | Potency [9]: inactive | Potency [6]: inactive | Potency [10]: inactive | Potency [7]: inactive | outcome [8]: inactive

CC(C)(C)c1cc([N+](=O)[O-])cc([N+](=O)[O-])c1O
outcome [3]: inactive | Potency [4]: inactive | Potency [9]: inactive | Potency [10]: 6.09 µM (active) | Potency [7]: inactive

O=S(=O)(Cl)c1ccccc1
Potency [1]: inactive | Potency [2]: inactive | outcome [3]: inactive | Potency [4]: inactive | Potency [9]: inactive | Potency [6]: inactive | Potency [7]: inactive | outcome [8]: inactive

O=Cc1ccc2c(c1)OCO2
Potency [1]: inactive | Potency [2]: inactive | outcome [3]: inactive | Potency [4]: inactive | Potency [9]: inactive | Potency [6]: inactive | Potency [10]: inactive | Potency [7]: inactive | outcome [8]: inactive

COC(N)=O
Potency [1]: inactive | Potency [2]: inactive | outcome [3]: inactive | Potency [4]: inactive | Potency [9]: inactive | Potency [6]: inactive | Potency [7]: inactive | outcome [8]: inactive

O=C(C(Cl)(Cl)Cl)C(Cl)(Cl)Cl
Potency [1]: inactive | Potency [2]: inactive | outcome [3]: inactive | Potency [4]: inactive | Potency [9]: inactive | Potency [6]: inactive | Potency [7]: inactive | outcome [8]: inactive

O=[N+]([O-])c1ccccc1CCl
Potency [1]: inactive | Potency [2]: inactive | outcome [3]: inactive | Potency [4]: inactive | Potency [9]: inactive | Potency [6]: inactive | Potency [10]: inactive | Potency [7]: inactive

II
Potency [1]: inactive | Potency [2]: inactive | outcome [3]: inactive | Potency [4]: inactive | Potency [9]: inactive | Potency [6]: 30.6 µM (active)

CC1Sc2c(C(=O)O)c(=O)c3cc(F)c(N4CCNCC4)cc3n21 (configuration not stated)
Potency [1]: inactive | Potency [2]: inactive | outcome [3]: inactive | Potency [4]: inactive | Potency [9]: inactive | Potency [6]: inactive | Potency [10]: inactive | Potency [7]: inactive | outcome [8]: inactive

c1ccc(CN2CCNCC2)cc1
Potency [1]: inactive | Potency [2]: inactive | outcome [3]: inactive | Potency [4]: inactive | Potency [9]: inactive | Potency [6]: inactive | Potency [7]: inactive | outcome [8]: inactive

C=CC(=O)OC
Potency [1]: inactive | Potency [2]: inactive | outcome [3]: inactive | Potency [4]: inactive | Potency [9]: inactive | Potency [6]: inactive | outcome [8]: inactive

CCCCN(N=O)C(=N)N[N+](=O)[O-]
Potency [1]: inactive | Potency [2]: inactive | outcome [3]: inactive | Potency [4]: inactive | Potency [9]: inactive | Potency [10]: inactive | Potency [7]: inactive

O=C(O)c1ccccc1C(=O)Nc1cccc2ccccc12
Potency [1]: inactive | Potency [2]: inactive | outcome [3]: inactive | Potency [4]: inactive | Potency [9]: inactive | Potency [6]: inactive | Potency [10]: inactive

COc1nn(C(=O)NS(=O)(=O)c2ccccc2OC(F)(F)F)c(=O)n1C
Potency [1]: inactive | Potency [2]: inactive | outcome [3]: inactive | Potency [4]: inactive | Potency [9]: inactive | Potency [6]: inactive | Potency [7]: inactive | outcome [8]: inactive

C(=NC1CCCCC1)=NC1CCCCC1
Potency [1]: inactive and 24.5 µM (active) | Potency [2]: inactive | outcome [3]: inactive | Potency [4]: inactive | Potency [9]: inactive | Potency [10]: inactive | Potency [7]: inactive | outcome [8]: inactive
